# Source: the supplement of paper PMC3545927
# The other results are listed elsewhere or left out. How many sequences the whole screen found active is unknown.
# Target: furin, P09958
# Test: furin cleavage Z-score vs untreated control; higher = more cleavage, active = 3.5 or more, inactive = 1 or less, 8 variable residues between constant flanks
# How it was run: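 Read counts from sequencing released DNA gave abundance for each bead-bound 8-mer peptide–cDNA fusion cut by purified furin over 7.5, 15 or 30 min. The cleavage Z-score compares log counts with furin-free reactions after lowess adjustment and median absolute deviation scaling.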
# 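Further: purified furin at 1:10 enzyme:substrate in 50 mM HEPES pH 7.5.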
# furin, P09958, sequence (P09958 whole entry): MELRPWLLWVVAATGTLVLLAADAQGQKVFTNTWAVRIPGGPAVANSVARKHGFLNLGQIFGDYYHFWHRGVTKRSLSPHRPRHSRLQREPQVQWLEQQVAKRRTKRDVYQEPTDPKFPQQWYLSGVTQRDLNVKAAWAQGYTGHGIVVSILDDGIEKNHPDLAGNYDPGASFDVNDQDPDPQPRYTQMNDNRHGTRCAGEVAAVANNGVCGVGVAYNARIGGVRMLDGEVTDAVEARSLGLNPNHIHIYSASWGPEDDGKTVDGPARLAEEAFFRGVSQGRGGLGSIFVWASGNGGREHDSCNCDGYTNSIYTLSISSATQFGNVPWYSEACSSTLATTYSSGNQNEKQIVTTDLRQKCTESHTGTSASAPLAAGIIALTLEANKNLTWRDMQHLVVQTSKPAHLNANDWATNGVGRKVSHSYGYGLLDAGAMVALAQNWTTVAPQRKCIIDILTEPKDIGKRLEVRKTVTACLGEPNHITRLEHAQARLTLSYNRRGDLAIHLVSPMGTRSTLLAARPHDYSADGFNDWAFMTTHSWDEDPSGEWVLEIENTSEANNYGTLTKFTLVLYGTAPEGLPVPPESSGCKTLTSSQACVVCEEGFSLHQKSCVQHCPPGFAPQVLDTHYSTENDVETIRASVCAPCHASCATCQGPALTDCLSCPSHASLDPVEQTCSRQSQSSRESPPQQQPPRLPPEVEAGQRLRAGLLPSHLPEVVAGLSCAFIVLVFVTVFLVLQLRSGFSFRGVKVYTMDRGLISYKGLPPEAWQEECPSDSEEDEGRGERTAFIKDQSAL
Sequence,furin cleavage Z-score (7.5 min),furin cleavage Z-score (15 min),furin cleavage Z-score (30 min)
CAVVCCSHSYAGNASASA [HC2055],1.14,-0.432 (inactive),0.703 (inactive)
CAGEECSQHLAGNASASA [HC1676],0.0385 (inactive),1.42,-0.903 (inactive)
CARRRRDLGSAGNASASA [FS-2517],10.6 (active),10 (active),9.26 (active)
CANEITLTHPAGNASASA [HC977],-0.433 (inactive),0.337 (inactive),0.088 (inactive)
CAVNSWLGNIAGNASASA [HC1573],1.52,0.0684 (inactive),-1.01 (inactive)
CARPPLGNWFAGNASASA [HC432],1.77,0.979 (inactive),-0.0677 (inactive)
CAAKERLKRKAGNASASA [FS-213],9.07 (active),9.78 (active),9.62 (active)
CADPKRTIGQAGNASASA [FS-1982],0.168 (inactive),-0.891 (inactive),-1.67 (inactive)
CALSKRKKRKAGNASASA [FS-827],8.35 (active),9.52 (active),8.96 (active)
CANKKRKARWAGNASASA [FS-1238],6.93 (active),7.47 (active),9.18 (active)
CAKRKRWTGQAGNASASA [FS-2478],1,4.62 (active),4.37 (active)
CANKKRGGTAAGNASASA [WN4],-1.48 (inactive),-0.337 (inactive),-0.0754 (inactive)
CARKERRKHKAGNASASA [FS-2959],-0.0944 (inactive),-0.106 (inactive),0.503 (inactive)
CAWEKRSRGQAGNASASA [FS-2625],-0.652 (inactive),-0.795 (inactive),-0.906 (inactive)
CAQWARYARWAGNASASA [FS-484],-0.0806 (inactive),1.37,2.8
CATTCCSGSWAGNASASA [HC1880],-0.863 (inactive),-1.92 (inactive),-0.734 (inactive)
CAQVPCHRPSAGNASASA [HC2322],0.276 (inactive),1.25,1.48
CAKKKRVVPKAGNASASA [FS-2122],-1.74 (inactive),-0.376 (inactive),-0.937 (inactive)
CAKRKRSKRKAGNASASA [FS-1223],10.8 (active),10.5 (active),8.25 (active)
CAKKKRAACKAGNASASA [FS-2541],0.497 (inactive),-0.617 (inactive),1.88
CAGRSHSKRKAGNASASA [FS-245],1.44,0.295 (inactive),1.58
CAKKKRRKRKAGNASASA [FS-1218],5.44 (active),7 (active),6.09 (active)
CAKKKRKFSKAGNASASA [FS-2866],-0.0204 (inactive),-0.905 (inactive),-0.0235 (inactive)
CAKKKRKKRKAGNASASA [FS-673],4.92 (active),5.01 (active),5.6 (active)

Sequence,furin cleavage Z-score (7.5 min),furin cleavage Z-score (15 min),furin cleavage Z-score (30 min)
CAKNMRRKRKAGNASASA [FS-1222],9.63 (active),9.29 (active),7.84 (active)
CALGALTGTYAGNASASA [HC631],-0.145 (inactive),0.814 (inactive),0.51 (inactive)
CAVFPDLGVRAGNASASA [HC1451],-2.35 (inactive),-0.19 (inactive),0.302 (inactive)
CARERRWQDVAGNASASA [FS-1698],-0.457 (inactive),0.122 (inactive),1.79
CARKWRSWKVAGNASASA [FS-2274],1.07,1.35,0.0619 (inactive)
CARQMRSVDVAGNASASA [FS-3039],2.09,3.9 (active),5.69 (active)
CARVTRSLDVAGNASASA [FS-3127],5.89 (active),8.68 (active),7.6 (active)
CARQNRSRSIAGNASASA [FS-2362],-0.846 (inactive),0.141 (inactive),-0.0686 (inactive)
CARQMRSASIAGNASASA [FS-2400],0.584 (inactive),2.25,4.94 (active)
CAVVCCSMSIAGNASASA [HC2084],-0.331 (inactive),-1.27 (inactive),0.12 (inactive)
CAEKMALYDVAGNASASA [HC1456],0.218 (inactive),-0.51 (inactive),0.171 (inactive)
CARRKKILDVAGNASASA [FS-3049],0.884 (inactive),0.207 (inactive),-1.99 (inactive)
CAGGDIYHSVAGNASASA [HC1649],-1.03 (inactive),-0.366 (inactive),-0.802 (inactive)
CASSPCSAHLAGNASASA [HC2497],0.244 (inactive),0.911 (inactive),0.262 (inactive)
CAAVLTSMLTAGNASASA [HC1245],-1.15 (inactive),1.56,0.027 (inactive)
CAAAARARRFAGNASASA [FS-1108],2.41,5.92 (active),6.24 (active)
CANFHKARRFAGNASASA [FS-1143],-0.34 (inactive),-0.616 (inactive),-0.0235 (inactive)
CAAAAAAAAAAGNASASA [NE2],2.09,0.496 (inactive),2.15
CAVSKRHVRIAGNASASA [FS-2114],-0.647 (inactive),1.47,2.71
CAVSRRSRGIAGNASASA [FS-2857],1.63,3.08,4.54 (active)
CAVSRRARRFAGNASASA [FS-1436],10.2 (active),11.6 (active),10.4 (active)
CANWQKLETFAGNASASA [HC1037],0.812 (inactive),-1.06 (inactive),0.807 (inactive)
CANWQRARRFAGNASASA [FS-912],3.9 (active),4.91 (active),5.21 (active)
CARSNRQLGIAGNASASA [FS-2185],0.465 (inactive),-0.691 (inactive),0.216 (inactive)
